Columns and labels:
Assay in all cases: log2 ratio of Biotin-Ahx-Ub-VS probe labelling (fragment/DMSO); higher = less target engagement (more negative = stronger competition), active = hit call of the paper (q ≤ 0.05, log2 ratio ≤ -1)
Settings in all cases: compound concentration: 200 uM; treatment time: 3 h
USP34 = USP34 (UniProt Q70CQ2)
How it was run: (§1)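 Labelled DUBs were enriched with NeutrAvidin, digested with LysC and trypsin, and run by diaPASEF LC-MS/MS. The labelling used Biotin-Ahx-Ub-VS at 0.5 µM final for 1 h on HEK293T lysate (495 µg per sample) previously treated in triplicate with fragment at 200 µM or vehicle for 3 h. Values are average log2 fragment/vehicle ratios by unpaired t-test on global-median-normalised Spectronaut quantities of proteins with ≥2 unique peptides.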

USP36 = target: T1, USP36 (UniProt Q9P275)
T1 sequence (whole entry): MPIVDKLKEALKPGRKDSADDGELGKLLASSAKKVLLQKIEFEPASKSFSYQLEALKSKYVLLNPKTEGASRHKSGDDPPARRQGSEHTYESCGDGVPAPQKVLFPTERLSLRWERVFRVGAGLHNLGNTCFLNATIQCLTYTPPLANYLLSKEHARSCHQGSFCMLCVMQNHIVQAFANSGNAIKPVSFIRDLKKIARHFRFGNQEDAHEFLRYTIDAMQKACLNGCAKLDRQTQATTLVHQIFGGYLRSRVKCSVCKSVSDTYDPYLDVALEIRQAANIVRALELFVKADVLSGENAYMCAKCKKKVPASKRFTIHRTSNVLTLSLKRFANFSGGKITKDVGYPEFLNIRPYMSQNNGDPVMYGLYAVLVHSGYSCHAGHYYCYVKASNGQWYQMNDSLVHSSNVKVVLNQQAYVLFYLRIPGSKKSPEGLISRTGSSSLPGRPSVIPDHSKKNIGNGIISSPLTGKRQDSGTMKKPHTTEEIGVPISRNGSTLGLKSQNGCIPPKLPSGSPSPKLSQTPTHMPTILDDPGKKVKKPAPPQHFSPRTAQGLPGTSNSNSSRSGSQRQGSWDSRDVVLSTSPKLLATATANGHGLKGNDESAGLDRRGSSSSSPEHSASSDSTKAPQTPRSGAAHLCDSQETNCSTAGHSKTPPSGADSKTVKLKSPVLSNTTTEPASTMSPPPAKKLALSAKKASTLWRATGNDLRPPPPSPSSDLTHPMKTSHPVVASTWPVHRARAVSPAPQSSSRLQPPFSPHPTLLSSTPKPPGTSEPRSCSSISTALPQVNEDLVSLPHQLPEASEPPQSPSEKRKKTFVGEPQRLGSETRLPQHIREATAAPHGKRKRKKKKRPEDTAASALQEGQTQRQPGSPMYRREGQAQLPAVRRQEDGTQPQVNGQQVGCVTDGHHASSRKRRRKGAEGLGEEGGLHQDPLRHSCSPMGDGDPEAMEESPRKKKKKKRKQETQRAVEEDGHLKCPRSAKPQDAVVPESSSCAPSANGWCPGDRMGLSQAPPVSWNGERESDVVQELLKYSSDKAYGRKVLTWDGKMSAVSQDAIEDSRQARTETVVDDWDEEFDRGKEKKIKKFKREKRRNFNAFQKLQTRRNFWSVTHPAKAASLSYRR
How it was run: as §1

USP38 = target: T2, USP38 (UniProt Q8NB14)
T2 sequence (whole entry): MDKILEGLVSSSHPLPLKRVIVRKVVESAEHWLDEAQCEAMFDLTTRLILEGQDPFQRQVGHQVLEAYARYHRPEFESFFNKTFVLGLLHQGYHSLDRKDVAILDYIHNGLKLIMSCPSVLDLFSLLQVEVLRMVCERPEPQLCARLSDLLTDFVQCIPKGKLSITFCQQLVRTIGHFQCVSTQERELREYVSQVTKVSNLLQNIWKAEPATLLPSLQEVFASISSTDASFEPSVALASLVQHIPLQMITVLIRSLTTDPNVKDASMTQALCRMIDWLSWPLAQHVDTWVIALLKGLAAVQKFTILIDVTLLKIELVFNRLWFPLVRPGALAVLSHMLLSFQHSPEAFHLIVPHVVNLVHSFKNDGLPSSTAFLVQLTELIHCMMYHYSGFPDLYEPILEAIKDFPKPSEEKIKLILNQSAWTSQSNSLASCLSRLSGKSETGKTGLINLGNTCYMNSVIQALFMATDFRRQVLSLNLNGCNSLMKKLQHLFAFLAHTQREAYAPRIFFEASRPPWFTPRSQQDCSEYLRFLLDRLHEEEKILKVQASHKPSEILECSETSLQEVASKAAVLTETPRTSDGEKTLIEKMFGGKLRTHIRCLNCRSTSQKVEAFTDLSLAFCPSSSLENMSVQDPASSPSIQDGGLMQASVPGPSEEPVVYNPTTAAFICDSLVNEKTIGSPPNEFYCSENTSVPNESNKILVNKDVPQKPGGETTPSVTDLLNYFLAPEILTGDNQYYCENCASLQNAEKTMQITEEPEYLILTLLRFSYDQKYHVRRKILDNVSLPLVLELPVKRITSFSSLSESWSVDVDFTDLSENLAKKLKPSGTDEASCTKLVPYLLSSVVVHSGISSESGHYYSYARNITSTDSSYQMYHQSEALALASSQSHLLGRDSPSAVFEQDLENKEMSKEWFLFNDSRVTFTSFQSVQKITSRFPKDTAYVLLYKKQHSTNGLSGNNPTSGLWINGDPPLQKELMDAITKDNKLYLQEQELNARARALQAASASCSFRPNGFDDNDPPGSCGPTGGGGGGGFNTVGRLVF
How it was run: as §1

USP39 = target: T3, USP39 (UniProt Q53GS9)
T3 sequence (whole entry): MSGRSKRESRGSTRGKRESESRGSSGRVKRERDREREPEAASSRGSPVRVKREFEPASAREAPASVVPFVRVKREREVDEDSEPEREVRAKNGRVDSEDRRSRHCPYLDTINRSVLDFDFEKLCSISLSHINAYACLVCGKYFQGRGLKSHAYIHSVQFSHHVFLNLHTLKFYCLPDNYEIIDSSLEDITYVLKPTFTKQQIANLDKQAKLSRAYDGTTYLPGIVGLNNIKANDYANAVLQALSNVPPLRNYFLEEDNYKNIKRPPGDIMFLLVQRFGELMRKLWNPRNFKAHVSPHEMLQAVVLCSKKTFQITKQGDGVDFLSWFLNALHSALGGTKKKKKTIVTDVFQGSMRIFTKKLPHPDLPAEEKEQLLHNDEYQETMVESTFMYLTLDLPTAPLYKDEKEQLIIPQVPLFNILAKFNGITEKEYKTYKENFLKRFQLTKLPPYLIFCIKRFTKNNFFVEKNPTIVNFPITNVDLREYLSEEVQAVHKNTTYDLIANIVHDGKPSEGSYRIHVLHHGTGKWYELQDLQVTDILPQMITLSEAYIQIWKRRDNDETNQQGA
How it was run: as §1

USP4 = target: T4, USP4 (UniProt Q13107)
T4 sequence (whole entry): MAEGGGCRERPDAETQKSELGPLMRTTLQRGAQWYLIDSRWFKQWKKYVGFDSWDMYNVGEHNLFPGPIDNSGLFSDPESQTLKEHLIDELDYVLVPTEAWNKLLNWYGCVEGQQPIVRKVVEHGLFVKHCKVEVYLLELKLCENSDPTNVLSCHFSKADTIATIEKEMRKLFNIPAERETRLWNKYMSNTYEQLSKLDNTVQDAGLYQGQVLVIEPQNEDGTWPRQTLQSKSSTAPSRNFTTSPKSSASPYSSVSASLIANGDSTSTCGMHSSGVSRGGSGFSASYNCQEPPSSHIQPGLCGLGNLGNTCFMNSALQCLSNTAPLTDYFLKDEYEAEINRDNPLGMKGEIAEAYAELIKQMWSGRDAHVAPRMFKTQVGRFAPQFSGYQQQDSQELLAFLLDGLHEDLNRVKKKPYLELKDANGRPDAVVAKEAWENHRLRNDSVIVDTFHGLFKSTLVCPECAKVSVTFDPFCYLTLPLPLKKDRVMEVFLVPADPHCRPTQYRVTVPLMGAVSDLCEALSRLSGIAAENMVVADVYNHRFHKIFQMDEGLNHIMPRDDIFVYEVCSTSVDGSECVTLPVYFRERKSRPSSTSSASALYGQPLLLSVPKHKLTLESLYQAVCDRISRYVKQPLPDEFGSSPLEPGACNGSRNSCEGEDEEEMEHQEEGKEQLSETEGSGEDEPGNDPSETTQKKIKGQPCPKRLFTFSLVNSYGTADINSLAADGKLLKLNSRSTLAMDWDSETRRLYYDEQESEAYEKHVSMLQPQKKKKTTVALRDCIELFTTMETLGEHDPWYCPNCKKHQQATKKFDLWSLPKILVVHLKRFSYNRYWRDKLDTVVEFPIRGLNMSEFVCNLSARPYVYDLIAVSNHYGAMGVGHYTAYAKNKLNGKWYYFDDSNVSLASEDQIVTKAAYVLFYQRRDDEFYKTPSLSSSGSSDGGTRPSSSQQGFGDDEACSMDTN
How it was run: as §1

Measured: log2 ratio of Biotin-Ahx-Ub-VS probe labelling

Chain of USP34 (Q70CQ2 whole entry, the tested form may be a part): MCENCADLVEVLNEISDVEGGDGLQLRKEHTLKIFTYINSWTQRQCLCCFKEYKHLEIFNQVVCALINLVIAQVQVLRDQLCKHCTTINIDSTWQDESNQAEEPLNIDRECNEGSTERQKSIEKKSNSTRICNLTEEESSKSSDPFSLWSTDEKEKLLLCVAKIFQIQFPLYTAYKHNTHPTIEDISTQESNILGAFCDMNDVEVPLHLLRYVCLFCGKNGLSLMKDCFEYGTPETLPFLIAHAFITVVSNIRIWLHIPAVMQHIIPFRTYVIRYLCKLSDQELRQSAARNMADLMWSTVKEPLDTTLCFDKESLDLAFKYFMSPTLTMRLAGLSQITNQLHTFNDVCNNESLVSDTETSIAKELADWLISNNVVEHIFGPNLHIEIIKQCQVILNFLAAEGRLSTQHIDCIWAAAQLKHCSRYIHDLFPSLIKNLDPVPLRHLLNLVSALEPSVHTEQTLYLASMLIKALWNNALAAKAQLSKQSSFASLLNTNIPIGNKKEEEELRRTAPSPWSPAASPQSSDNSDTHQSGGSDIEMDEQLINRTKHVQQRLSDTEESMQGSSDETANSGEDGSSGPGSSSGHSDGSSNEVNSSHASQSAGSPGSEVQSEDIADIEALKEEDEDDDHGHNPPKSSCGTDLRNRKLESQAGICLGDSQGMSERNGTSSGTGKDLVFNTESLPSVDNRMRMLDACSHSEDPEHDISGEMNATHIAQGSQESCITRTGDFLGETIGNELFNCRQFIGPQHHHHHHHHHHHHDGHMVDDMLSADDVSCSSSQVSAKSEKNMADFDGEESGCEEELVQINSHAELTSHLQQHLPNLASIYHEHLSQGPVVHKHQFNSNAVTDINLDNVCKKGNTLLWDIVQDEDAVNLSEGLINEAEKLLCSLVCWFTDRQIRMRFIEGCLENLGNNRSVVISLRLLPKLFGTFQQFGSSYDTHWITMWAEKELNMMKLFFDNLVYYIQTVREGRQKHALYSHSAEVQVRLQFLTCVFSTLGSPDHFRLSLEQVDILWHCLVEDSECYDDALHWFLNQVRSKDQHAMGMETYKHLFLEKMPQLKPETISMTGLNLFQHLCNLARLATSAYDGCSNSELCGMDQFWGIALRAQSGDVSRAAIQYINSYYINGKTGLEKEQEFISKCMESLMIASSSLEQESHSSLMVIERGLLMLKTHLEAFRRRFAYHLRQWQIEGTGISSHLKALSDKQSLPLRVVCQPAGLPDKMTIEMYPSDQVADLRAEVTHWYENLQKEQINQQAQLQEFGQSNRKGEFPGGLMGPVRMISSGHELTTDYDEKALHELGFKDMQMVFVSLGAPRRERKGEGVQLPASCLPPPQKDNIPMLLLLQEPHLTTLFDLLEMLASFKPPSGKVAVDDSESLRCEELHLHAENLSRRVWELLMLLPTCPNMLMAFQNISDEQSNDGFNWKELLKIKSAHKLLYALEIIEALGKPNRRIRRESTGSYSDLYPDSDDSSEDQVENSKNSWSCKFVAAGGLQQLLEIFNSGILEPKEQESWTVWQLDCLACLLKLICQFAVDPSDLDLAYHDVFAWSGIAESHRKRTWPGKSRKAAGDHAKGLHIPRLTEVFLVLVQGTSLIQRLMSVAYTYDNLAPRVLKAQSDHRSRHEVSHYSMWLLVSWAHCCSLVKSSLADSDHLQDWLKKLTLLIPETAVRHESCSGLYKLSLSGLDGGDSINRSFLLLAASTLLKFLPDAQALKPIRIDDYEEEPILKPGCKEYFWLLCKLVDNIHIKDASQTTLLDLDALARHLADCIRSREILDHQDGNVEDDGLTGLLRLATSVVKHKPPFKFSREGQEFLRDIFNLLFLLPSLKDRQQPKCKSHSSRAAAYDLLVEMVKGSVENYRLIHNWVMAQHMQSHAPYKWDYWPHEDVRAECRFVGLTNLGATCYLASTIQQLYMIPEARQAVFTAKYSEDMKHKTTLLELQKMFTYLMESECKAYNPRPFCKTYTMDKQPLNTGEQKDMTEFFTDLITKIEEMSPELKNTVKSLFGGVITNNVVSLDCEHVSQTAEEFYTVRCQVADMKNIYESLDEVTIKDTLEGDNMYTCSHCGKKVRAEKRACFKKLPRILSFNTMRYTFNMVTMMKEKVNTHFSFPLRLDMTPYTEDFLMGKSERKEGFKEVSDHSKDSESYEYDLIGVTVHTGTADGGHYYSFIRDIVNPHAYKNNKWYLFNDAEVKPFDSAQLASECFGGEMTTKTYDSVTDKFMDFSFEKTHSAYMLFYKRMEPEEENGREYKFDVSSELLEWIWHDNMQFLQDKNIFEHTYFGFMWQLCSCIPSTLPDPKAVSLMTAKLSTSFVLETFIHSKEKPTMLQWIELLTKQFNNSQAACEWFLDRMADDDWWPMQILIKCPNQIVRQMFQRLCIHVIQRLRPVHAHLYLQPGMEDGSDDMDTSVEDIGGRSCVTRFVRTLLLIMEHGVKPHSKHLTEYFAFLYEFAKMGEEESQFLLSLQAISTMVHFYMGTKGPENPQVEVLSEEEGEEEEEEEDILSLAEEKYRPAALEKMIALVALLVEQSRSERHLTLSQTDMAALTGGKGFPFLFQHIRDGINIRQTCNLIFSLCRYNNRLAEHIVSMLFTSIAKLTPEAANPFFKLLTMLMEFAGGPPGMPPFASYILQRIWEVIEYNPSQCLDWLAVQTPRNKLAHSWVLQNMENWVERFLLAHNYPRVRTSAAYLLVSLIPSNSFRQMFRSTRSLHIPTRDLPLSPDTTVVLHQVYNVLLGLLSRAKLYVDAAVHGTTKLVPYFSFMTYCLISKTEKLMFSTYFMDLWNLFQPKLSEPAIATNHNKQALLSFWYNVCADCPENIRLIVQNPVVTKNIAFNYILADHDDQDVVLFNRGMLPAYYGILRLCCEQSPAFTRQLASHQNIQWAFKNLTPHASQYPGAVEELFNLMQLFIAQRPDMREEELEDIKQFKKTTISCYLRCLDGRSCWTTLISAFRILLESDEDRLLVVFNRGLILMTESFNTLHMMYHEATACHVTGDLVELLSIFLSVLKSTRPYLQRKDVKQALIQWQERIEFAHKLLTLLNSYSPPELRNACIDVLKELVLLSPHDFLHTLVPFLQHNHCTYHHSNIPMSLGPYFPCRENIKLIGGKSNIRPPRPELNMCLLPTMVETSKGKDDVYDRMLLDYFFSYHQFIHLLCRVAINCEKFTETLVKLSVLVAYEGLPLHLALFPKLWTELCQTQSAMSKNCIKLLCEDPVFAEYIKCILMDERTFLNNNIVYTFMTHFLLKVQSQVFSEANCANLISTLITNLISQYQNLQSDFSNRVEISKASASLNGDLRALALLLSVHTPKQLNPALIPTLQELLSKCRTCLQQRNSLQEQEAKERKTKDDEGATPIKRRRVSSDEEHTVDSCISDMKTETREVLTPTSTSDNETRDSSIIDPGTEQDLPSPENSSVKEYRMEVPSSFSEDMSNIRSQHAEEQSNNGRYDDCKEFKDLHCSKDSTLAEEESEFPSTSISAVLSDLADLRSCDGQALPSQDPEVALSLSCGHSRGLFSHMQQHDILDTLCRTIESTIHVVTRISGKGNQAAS

Cl.O=C(CCl)N1CCC(n2nc3ccccc3n2)CC1
inactive: USP34 -0.257 | USP36 0.0455 | USP38 -0.223 | USP39 -0.0437 | USP4 -0.443

From the supplement of paper PMC11732987, “Enantioselective OTUD7B fragment discovery through chemoproteomics screening and high-throughput optimisation” (Communications Chemistry, 2025)
